# Source: the supplement of paper PMC10849652
# The full data set covers some 8,800 targets. This sample favours those with a hit. About 0.5% of all pairs of compound and target were hits. Unmarked numbers belong to inactive results.
# Legend:
# Assay in all cases: log2 fold change, soluble protein after heating vs DMSO (PISA); higher = thermal stabilisation; K562 lysate, 10 uM; active = over 0.2 and 3.5 SD of the protein, either way, in both replicates (recomputed)
# ibrutinib = compound: C=CC(=O)N1CCC[C@@H](n2nc(-c3ccc(Oc4ccccc4)cc3)c3c(N)ncnc32)C1 [ibrutinib]
# How it was run: (§1)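 K562 pellets were dounce-homogenised in PBS pH 7.4 containing 1 mM MgCl2, and the crude extract, at 1 mg/mL protein, was exposed to 10 μM compound for 30 min. Aliquots were heated for 3 min across 48°C-58°C, pooled, brought to 0.5% NP-40 at 4°C and spun at 21,000xg for 90 min, with the supernatant taken as soluble protein. TMTpro 16plex LC-MS/MS with equalised channel sums quantified that protein. Values are log-two fold changes in thermal stability relative to solvent controls, taken from duplicates.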
# [1] = compound: CC(=O)c1cnc2ccc(-c3cc(Cl)c(O)c(Cl)c3)nc2c1N[C@H]1CC[C@H](CN(C)C)CC1
# How it was run: as §1
# ralimetinib = compound: CC(C)(C)Cn1c(N)nc2ccc(-c3[nH]c(C(C)(C)C)nc3-c3ccc(F)cc3)nc21 [ralimetinib]
# How it was run: as §1
# [2] = compound: CC(C)(O)CC(=O)NCCn1ccc2ncnc(Nc3ccc(Oc4cccc(C(F)(F)F)c4)c(Cl)c3)c21
# How it was run: as §1
# [3] = compound: CC(C)C1=C2N=C(C=C(N2N=C1)NCC3=CC=CC=C3)NCCCCCCN
# How it was run: as §1
# [4] = compound: CC1=C(C(CC(=O)N1)C2=CC=C(C=C2)C(F)(F)F)C(=O)NC3=C(C=C4C(=C3)C=NN4)F
# How it was run: as §1
# [5] = compound: CC1=C(C2=C(C=C1)C(=O)C3=CC=CC=C3N2CCCN)C
# How it was run: as §1
# [6] = compound: CC1=C(C=C(C=C1)NC(=O)C2=CC(=CC=C2)C(C)(C)C#N)NC3=CC4=C(C=C3)N=CN(C4=O)C
# How it was run: as §1
# [7] = compound: CC1=C(C=C(C=C1)NC(=O)C2=CC(=CC=C2)N(C)C)NC(=O)C3=CC=C(C=C3)O
# How it was run: as §1
# [8] = compound: CC1=CC=C(C=C1)SC2=C3C=C(SC3=CN=C2)C(=O)N
# How it was run: as §1
# UniProt Q8N4J0, sequence (Q8N4J0 whole entry, looked up): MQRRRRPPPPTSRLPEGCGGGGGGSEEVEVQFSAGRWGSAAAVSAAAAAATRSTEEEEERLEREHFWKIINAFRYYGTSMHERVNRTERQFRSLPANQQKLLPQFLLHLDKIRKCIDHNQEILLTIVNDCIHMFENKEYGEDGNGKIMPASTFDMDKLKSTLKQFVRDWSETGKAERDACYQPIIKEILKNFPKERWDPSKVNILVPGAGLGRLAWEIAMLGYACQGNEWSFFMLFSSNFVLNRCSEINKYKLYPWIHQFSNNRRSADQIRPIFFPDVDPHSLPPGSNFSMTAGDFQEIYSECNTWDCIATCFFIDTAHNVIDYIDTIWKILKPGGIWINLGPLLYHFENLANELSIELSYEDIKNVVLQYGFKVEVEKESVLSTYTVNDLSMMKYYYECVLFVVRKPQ
# UniProt Q8N960, sequence (Q8N960 whole entry, looked up): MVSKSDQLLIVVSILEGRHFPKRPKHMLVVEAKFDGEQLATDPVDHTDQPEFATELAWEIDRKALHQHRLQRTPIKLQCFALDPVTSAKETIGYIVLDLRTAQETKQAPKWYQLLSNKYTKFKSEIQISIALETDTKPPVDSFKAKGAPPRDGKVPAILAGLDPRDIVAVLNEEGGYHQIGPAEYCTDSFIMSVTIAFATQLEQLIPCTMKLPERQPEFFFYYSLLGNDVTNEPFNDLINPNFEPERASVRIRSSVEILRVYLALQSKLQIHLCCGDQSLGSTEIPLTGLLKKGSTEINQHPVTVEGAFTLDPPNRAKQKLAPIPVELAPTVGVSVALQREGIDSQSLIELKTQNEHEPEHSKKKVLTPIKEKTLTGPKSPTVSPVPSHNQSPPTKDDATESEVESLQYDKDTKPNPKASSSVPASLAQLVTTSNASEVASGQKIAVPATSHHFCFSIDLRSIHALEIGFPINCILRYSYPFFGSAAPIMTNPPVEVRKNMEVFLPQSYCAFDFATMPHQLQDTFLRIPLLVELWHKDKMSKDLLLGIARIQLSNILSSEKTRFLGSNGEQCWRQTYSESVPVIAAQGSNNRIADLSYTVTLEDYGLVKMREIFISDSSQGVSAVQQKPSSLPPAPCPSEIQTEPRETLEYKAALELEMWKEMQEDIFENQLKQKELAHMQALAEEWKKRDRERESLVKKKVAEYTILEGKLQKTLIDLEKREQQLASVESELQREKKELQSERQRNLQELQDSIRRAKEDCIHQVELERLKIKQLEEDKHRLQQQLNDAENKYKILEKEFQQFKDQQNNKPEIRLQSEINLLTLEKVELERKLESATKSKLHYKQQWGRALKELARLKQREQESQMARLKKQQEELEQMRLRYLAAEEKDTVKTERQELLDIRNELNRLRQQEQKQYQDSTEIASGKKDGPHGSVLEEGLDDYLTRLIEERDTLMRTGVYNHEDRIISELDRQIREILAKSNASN
# UniProt Q86WA6, sequence (Q86WA6 whole entry, looked up): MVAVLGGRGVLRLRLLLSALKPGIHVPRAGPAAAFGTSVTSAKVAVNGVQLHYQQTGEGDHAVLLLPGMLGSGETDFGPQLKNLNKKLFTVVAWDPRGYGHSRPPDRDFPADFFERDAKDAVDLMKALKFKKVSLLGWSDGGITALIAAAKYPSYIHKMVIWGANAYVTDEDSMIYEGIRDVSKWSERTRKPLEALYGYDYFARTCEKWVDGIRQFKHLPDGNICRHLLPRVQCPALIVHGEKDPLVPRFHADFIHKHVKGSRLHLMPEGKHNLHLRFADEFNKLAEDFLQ
# UniProt Q13315, sequence (Q13315 whole entry, looked up): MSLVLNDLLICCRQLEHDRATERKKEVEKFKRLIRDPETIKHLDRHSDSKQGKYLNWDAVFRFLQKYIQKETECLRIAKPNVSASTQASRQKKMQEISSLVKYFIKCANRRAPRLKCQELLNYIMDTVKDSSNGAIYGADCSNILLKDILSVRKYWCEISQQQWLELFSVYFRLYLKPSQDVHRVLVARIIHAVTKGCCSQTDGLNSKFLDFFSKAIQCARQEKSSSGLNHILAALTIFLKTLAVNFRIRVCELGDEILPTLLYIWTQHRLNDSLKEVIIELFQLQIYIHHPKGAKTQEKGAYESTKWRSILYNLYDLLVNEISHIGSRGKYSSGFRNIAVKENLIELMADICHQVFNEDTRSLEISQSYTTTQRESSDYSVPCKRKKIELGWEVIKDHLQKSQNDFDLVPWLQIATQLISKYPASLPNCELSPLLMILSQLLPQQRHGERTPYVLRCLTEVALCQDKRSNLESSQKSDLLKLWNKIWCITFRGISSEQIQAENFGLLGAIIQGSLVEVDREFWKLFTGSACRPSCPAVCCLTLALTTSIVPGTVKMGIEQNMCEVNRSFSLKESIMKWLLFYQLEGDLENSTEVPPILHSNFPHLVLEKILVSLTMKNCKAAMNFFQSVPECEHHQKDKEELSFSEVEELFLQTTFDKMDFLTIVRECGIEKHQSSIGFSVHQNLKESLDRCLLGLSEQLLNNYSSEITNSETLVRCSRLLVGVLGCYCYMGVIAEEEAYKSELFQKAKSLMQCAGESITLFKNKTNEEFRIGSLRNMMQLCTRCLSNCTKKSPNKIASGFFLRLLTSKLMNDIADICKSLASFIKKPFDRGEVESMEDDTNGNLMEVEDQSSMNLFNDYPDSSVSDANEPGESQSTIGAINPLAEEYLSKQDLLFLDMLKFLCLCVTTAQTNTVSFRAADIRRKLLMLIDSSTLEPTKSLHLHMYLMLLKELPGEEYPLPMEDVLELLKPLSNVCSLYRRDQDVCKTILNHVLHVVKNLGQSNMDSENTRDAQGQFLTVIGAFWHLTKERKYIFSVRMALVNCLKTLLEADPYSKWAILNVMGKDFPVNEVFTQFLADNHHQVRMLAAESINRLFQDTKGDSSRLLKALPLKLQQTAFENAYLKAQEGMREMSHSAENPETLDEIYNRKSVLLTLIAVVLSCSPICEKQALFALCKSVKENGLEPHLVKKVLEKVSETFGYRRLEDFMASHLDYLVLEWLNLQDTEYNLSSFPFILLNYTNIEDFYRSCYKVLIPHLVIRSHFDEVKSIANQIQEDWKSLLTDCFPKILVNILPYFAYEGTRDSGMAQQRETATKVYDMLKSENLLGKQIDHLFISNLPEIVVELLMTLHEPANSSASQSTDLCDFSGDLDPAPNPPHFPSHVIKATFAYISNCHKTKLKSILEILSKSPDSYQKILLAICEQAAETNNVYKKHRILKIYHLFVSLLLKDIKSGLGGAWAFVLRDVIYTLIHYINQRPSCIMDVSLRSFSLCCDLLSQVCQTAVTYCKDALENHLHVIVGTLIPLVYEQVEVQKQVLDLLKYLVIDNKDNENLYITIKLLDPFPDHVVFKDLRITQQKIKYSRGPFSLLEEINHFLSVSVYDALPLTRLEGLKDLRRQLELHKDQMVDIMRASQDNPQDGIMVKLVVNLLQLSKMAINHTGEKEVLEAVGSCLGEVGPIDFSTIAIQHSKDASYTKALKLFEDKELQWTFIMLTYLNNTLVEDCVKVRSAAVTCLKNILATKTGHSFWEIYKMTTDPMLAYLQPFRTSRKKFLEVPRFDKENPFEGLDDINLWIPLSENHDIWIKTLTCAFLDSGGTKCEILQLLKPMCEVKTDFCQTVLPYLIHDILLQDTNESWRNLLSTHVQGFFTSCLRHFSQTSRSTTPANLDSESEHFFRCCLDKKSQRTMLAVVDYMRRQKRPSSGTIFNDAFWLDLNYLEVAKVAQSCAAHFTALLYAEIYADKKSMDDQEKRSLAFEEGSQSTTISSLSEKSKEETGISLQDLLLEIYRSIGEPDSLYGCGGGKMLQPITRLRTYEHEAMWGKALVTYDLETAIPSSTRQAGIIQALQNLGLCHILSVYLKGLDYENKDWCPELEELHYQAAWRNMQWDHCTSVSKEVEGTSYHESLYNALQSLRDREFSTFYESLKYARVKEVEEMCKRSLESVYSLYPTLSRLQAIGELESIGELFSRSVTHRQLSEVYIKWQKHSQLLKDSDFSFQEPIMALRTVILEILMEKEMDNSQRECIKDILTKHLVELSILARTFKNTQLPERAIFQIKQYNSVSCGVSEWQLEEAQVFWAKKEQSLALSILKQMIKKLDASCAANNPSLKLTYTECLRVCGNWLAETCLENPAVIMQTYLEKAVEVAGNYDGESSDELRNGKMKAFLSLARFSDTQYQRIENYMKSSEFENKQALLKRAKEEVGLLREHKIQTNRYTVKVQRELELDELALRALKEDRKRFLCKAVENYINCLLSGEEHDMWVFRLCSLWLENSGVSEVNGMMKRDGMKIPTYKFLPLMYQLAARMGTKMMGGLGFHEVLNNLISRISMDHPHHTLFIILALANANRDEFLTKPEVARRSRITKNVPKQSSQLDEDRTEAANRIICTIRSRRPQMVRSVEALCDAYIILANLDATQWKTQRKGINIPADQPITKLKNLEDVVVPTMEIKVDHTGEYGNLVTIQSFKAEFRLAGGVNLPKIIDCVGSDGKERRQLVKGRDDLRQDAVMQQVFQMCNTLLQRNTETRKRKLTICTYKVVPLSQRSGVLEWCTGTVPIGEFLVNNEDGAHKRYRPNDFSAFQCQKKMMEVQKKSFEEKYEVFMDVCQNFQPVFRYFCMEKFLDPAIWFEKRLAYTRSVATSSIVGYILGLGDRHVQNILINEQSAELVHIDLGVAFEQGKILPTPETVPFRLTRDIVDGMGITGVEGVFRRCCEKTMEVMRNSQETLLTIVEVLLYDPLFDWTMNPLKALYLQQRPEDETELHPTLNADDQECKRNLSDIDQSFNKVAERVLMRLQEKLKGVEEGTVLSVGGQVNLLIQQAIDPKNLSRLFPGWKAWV
# UniProt Q9Y2V0, sequence (Q9Y2V0 whole entry, looked up): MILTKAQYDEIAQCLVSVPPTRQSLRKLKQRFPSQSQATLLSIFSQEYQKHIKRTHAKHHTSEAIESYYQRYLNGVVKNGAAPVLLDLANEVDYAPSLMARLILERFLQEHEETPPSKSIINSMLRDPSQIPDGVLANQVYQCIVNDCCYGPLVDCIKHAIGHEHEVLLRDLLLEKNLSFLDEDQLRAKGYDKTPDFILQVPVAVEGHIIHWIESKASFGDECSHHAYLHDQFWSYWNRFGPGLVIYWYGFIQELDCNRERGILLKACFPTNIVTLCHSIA
# UniProt Q8TCD1, sequence (Q8TCD1 whole entry, looked up): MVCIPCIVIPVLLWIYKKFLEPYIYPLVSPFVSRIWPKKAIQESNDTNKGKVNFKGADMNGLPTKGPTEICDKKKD
Target,log2 fold change (ibrutinib),log2 fold change [1],log2 fold change (ralimetinib),log2 fold change [2],log2 fold change [3],log2 fold change [4],log2 fold change [5],log2 fold change [6],log2 fold change [7],log2 fold change [8]
CDC45 isoform 3 (UniProt O75419),0.034,0.045,0.014,0.021,-0.005,0.036,-0.006,-0.032,0.031,-0.004
CEP120 (UniProt Q8N960),-0.02,-0.061,-0.076,-0.132,0.001,-0.174,-0.224,-0.015,0.001,-0.085
CAPNS1 (UniProt P04632),0.076,0.002,0.035,-0.007,-0.015,0.006,0.053,0,-0.025,0.01
CALM2 (UniProt P0DP24),0.262,0.004,-0.014,-0.238,-0.07,-0.044,-0.101,-0.013,-0.099,0.004
ATRIP (UniProt Q8WXE1),0.019,0.129,-0.007,-0.014,-0.048,0.063,0.005,-0.008,-0.008,-0.019
C12orf45 (UniProt Q8N5I9),0.027,0.003,0.005,0.014,0.033,-0.021,-0.02,-0.018,0.02,-0.043
BORCS5 (UniProt Q969J3),0.088,-0.02,-0.033,0.012,0.033,0.153,-0.012,0.021,0.034,-0.001
CHAC2 (UniProt Q8WUX2),-0.064,-0.014,-0.01,0.043,-0.118,-0.026,-0.048,-0.016,0.017,-0.031
C18orf32 (UniProt Q8TCD1),0.069,-0.014,0.053,-0.048,-0.069,-0.078,-0.021,0.074,-0.056,0.032
CDAN1 (UniProt Q8IWY9),0.035,-0.004,0,-0.029,-0.02,-0.001,-0.023,0.035,0.056,-0.008
CDK5 (UniProt Q00535),0.015,0.53 (active),0.004,-0.023,-0.032,-0.034,-0.006,-0.052,0.023,-0.058
CCNYL1 (UniProt Q8N7R7),0.047,0.007,0.019,-0.032,0.012,0.027,-0.023,0.028,-0.027,-0.006
CDC7 (UniProt O00311),0.04,0.09,0.014,0.028,0.047,0.066,-0.011,0.05,-0.002,-0.07
CHCHD2 (UniProt Q9Y6H1),-0.122,-0.005,-0.068,0.035,0.02,0.112,0.023,-0.172,-0.046,0.069
CARNMT1 (UniProt Q8N4J0),-0.014,-0.003,-0.007,-0.056,-0.041,0.004,-0.014,0.082,-0.043,-0.006
BPHL (UniProt Q86WA6),-0.073,-0.016,0.047,0.06,-0.045,0,-0.015,0.025,-0.004,-0.002
CDK1 (UniProt P06493),-0.071,0.433 (active),0.018,-0.037,-0.026,-0.029,0.01,0.033,0.011,0
CDK2 (UniProt P24941),-0.031,0.362 (active),-0.038,0.006,-0.036,-0.026,-0.016,-0.017,-0.003,-0.015
CDK11A (UniProt Q9UQ88),0.022,0.414 (active),0.003,0.056,-0.036,-0.03,-0.022,0.002,0.025,-0.014
CCAR2 (UniProt Q8N163),0.025,-0.019,0.012,-0.006,-0.018,0,0.01,0.003,0.015,-0.005
CFDP1 (UniProt Q9UEE9),0.032,0.014,0.051,-0.015,-0.052,-0.014,-0.027,0.021,0.027,-0.012
CELF1 isoform 4 (UniProt Q92879),0.027,-0.027,0.034,-0.004,0.033,0.072,0.016,-0.331 (active),0,0.025
CDK16 isoform 2 (UniProt Q00536),0.025,0.28,0.016,0.009,-0.089,-0.023,-0.007,-0.037,-0.024,-0.141
ATM (UniProt Q13315),0.027,0.253 (active),0.013,-0.021,0.04,0.002,-0.027,-0.014,-0.015,-0.013
ATP6V1B1 (UniProt P15313),-0.001,0,0.037,-0.025,-0.013,0.024,-0.011,0.005,0.031,-0.015
C15orf41 (UniProt Q9Y2V0),-0.028,-0.013,-0.018,-0.029,0.063,0.006,0.045,0.023,0.13,-0.106
CDC123 (UniProt O75794),0.025,0.022,0.06,0.008,0.027,0.045,0.016,-0.071,0.031,0.003
C5orf51 (UniProt A6NDU8),0.052,-0.008,0.001,-0.027,0.014,-0.005,0.004,0.042,0.042,-0.001
ATXN2 (UniProt Q99700),-0.007,-0.011,-0.002,0,0.016,0.013,-0.022,-0.02,0.041,-0.021
